ChEMBL document CHEMBL1961873, “Compounds: GSK PKIS; Assays: Nanosyn kinase panel” (2012)

How the values were obtained:
[1] = target: Tyrosine-protein kinase Fyn (Homo sapiens) (UniProt P06241); conditions: at 1 µM
[2] = target: Tyrosine-protein kinase HCK (Homo sapiens) (UniProt P08631); conditions: at 0.1 µM
[3] = target: Tyrosine-protein kinase HCK (Homo sapiens) (UniProt P08631); conditions: at 1 µM
[4] = target: Insulin-like growth factor 1 receptor (Homo sapiens) (UniProt P08069); conditions: at 0.1 µM
[5] = target: Insulin-like growth factor 1 receptor (Homo sapiens) (UniProt P08069); conditions: at 1 µM
[6] = target: Insulin receptor (Homo sapiens) (UniProt P06213); conditions: at 0.1 µM
[7] = target: Insulin receptor (Homo sapiens) (UniProt P06213); conditions: at 1 µM
[8] = target: Insulin receptor-related protein (Homo sapiens) (UniProt P14616); conditions: at 0.1 µM
[9] = target: Insulin receptor-related protein (Homo sapiens) (UniProt P14616); conditions: at 1 µM
[10] = target: T1, Tyrosine-protein kinase ITK/TSK (Homo sapiens) (UniProt Q08881); conditions: at 0.1 µM;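 further: mean percent inhibition of ITK from the GSK PKIS screen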
T1 sequence (whole entry): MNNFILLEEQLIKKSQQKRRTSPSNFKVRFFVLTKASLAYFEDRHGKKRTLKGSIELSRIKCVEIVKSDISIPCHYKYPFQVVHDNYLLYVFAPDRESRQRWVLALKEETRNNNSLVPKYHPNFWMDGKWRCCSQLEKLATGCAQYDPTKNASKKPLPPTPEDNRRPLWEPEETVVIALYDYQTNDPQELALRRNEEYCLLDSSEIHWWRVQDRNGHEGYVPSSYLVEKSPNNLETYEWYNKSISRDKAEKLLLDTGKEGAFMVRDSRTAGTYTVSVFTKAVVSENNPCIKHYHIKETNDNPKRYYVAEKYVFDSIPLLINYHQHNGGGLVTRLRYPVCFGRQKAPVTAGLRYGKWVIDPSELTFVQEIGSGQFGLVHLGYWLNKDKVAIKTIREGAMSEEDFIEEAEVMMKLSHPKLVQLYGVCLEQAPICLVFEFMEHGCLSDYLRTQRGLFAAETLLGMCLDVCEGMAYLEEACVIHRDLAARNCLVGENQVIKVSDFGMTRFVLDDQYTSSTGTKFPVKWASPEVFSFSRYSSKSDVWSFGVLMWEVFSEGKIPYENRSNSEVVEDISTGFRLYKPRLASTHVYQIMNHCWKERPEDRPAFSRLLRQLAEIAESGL

Chain of Insulin receptor (Homo sapiens) (P06213 28-758 limits assumed): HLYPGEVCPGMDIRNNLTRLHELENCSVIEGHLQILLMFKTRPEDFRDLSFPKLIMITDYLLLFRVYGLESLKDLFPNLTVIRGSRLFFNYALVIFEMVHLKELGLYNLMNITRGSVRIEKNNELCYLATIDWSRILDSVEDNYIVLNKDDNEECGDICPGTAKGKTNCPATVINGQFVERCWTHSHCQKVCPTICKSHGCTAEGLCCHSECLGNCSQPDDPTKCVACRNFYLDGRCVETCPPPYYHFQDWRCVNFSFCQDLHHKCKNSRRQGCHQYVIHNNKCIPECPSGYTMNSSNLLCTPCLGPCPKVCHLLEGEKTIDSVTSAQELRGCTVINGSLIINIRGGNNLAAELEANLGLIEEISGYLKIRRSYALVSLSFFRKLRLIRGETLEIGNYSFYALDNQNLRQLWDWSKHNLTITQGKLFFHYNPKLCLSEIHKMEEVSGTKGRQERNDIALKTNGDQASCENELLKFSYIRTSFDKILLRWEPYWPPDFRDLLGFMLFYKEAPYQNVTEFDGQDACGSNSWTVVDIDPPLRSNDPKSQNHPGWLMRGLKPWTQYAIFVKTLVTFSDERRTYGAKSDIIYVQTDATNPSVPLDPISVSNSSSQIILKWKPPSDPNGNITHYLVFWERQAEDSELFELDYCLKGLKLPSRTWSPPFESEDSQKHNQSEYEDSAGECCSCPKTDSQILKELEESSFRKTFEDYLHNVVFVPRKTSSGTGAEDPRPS
Chain of Insulin receptor (Homo sapiens) (P06213 763-1382 limits assumed): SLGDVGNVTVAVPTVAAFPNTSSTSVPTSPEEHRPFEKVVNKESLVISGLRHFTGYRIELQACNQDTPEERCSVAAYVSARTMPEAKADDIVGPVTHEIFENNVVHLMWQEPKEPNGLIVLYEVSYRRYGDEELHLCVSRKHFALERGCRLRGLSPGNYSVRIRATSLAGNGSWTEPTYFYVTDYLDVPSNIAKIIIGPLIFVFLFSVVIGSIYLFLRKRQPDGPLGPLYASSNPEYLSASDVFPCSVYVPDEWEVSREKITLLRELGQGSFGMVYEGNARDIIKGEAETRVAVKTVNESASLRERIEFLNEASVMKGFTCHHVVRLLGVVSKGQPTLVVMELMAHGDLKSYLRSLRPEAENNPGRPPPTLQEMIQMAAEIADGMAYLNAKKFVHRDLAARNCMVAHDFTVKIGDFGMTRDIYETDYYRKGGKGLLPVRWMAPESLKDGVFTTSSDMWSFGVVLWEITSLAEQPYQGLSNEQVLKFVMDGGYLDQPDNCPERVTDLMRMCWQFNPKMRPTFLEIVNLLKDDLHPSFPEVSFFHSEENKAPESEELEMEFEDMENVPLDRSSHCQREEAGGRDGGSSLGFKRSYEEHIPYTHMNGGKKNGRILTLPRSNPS
Chain of Tyrosine-protein kinase Fyn (Homo sapiens) (P06241 2-537 limits assumed): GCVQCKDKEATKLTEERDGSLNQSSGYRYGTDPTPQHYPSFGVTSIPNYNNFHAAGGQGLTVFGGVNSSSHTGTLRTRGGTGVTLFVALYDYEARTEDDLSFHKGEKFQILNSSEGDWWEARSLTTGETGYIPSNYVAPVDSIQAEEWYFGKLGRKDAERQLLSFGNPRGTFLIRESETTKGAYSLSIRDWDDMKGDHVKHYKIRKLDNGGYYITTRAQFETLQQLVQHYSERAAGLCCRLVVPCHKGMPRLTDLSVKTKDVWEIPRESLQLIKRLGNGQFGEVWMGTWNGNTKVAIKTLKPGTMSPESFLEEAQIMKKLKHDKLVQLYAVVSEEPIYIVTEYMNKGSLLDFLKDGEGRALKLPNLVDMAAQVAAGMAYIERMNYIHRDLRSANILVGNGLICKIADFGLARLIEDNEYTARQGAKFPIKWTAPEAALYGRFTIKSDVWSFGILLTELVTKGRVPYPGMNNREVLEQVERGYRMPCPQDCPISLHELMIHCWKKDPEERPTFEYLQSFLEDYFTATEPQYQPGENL
Chain of Tyrosine-protein kinase HCK (Homo sapiens) (P08631 2-526 limits assumed): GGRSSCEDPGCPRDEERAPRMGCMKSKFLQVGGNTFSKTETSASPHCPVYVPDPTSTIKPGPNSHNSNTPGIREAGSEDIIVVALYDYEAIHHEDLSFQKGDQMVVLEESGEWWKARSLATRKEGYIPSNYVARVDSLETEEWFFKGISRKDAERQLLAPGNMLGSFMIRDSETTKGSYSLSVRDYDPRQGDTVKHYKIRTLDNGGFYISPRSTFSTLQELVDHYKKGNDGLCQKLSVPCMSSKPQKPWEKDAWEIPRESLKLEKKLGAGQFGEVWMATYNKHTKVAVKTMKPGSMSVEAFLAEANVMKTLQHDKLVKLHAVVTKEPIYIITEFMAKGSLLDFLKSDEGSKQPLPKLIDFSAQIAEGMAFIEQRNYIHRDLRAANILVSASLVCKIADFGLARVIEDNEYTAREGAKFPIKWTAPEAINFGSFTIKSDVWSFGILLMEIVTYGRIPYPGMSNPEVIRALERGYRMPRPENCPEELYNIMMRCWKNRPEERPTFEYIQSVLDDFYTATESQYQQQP
Chain of Insulin receptor-related protein (Homo sapiens) (P14616 27-742 limits assumed): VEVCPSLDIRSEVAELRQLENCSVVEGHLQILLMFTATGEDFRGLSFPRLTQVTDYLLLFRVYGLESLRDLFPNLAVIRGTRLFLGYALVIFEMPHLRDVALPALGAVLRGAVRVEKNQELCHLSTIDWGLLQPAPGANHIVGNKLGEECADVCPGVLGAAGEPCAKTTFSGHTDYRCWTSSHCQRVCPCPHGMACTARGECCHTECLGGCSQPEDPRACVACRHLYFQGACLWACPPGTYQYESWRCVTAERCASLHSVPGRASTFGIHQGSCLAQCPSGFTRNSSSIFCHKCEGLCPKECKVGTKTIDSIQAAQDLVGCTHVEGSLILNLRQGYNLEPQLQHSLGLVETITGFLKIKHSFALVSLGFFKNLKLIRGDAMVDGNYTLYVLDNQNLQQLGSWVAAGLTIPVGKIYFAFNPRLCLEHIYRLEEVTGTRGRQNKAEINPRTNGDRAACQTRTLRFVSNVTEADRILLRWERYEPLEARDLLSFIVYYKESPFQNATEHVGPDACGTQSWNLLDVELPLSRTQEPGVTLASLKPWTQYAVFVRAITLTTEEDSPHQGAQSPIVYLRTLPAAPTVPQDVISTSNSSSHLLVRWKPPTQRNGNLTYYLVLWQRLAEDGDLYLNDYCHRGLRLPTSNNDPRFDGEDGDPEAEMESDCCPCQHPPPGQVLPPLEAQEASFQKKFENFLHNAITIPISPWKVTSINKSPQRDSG
Chain of Insulin receptor-related protein (Homo sapiens) (P14616 747-1297 limits assumed): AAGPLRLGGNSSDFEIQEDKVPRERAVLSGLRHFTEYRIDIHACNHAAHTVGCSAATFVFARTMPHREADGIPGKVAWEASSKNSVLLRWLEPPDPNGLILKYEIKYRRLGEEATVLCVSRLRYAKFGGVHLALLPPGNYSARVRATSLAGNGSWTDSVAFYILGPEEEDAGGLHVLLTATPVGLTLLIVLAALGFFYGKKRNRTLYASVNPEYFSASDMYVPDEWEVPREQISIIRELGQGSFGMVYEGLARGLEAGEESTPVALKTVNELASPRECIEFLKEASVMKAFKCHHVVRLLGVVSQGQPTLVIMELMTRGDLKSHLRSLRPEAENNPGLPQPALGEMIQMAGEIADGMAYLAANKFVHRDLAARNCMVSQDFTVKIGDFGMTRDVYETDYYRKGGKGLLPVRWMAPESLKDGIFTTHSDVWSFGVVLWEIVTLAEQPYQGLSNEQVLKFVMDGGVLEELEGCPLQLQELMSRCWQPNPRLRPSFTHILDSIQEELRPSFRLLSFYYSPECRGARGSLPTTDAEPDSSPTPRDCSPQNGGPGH
Chain of Insulin-like growth factor 1 receptor (Homo sapiens) (P08069 31-736 limits assumed): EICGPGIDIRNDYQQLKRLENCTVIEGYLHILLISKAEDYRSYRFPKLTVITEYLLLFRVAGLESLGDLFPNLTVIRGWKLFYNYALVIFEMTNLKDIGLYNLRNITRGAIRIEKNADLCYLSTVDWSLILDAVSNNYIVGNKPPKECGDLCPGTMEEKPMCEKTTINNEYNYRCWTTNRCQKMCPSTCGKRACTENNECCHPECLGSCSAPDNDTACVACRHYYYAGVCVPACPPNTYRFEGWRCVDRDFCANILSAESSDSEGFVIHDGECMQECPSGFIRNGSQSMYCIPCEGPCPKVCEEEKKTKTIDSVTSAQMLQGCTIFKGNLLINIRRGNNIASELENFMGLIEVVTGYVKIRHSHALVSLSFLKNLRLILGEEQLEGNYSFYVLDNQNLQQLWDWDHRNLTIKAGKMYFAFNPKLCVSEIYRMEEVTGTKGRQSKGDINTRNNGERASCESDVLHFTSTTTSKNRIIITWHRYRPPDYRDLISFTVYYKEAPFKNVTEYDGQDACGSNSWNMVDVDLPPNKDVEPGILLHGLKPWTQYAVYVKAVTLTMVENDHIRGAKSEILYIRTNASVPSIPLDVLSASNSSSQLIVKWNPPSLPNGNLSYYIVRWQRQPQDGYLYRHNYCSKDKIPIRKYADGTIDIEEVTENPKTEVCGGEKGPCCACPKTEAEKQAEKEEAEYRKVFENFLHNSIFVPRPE
Chain of Insulin-like growth factor 1 receptor (Homo sapiens) (P08069 741-1367 limits assumed): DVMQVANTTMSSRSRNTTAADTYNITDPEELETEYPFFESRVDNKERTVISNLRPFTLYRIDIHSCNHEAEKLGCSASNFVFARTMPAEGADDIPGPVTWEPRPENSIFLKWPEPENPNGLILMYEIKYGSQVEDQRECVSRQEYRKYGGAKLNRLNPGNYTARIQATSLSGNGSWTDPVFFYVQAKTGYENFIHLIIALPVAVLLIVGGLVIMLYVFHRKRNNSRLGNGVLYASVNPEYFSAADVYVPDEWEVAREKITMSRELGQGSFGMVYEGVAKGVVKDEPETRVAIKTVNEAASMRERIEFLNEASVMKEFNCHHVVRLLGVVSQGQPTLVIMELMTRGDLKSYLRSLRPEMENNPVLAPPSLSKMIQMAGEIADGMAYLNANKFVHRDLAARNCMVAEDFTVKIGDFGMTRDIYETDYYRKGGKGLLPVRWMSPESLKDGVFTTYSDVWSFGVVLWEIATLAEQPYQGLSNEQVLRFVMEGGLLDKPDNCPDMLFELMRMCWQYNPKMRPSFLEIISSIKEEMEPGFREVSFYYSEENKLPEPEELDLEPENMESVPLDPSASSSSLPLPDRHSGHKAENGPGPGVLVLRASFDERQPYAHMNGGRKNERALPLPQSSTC

SMILES | inhibition [1] [%] | inhibition [2] [%] | inhibition [3] [%] | inhibition [4] [%] | inhibition [5] [%] | inhibition [6] [%] | inhibition [7] [%] | inhibition [8] [%] | inhibition [9] [%] | inhibition [10] [%]
NS(=O)(=O)c1ccc(-c2ccc3c(NC(=O)C4CC4)n[nH]c3c2)cc1 | 2.42 | 4.22 | 9.28 | 0.89 | 1.61 | 1.23 | 2.43 | 3.82 | 2.73 | 1.9
NS(=O)(=O)c1ccc(N/C=C2\C(=O)Nc3ccc4ncsc4c32)cc1 | 9.66 | 9.53 | 28.9 | 16 | 19.4 | 0.99 | 11.7 | 0.69 | 4.17 | 1.17
Cc1cc(-c2ccco2)cc(C)c1/C=C/c1cncc(-c2nn[nH]n2)c1 | 1.98 | 1.62 | 3.34 | -1.5 | 1.06 | 0.61 | 0.42 | 1.36 | -0.21 | -0.49
CCn1c(-c2nonc2N)nc2c(C#CCN)ncc(OCCCN)c21 | -1.61 | 0.79 | -3.58 | -5.07 | -6.11 | -5.48 | -4.01 | -0.39 | 0.07 | 0.2
COc1cccc(-n2ncc3c(N/N=C/c4ccncc4)ncnc32)c1 | 73.8 | 15.7 | 59.2 | 4.62 | 4.88 | 6.46 | 7.36 | 1.64 | 5.33 | 1.63
CCn1c(-c2nonc2N)nc2c(C#CC(C)(C)O)nc(O[C@@H](CN)c3ccccc3)cc21 | 25 | 0.41 | 14.1 | -2.18 | -0.35 | 1.17 | 1.91 | -1.87 | -2.16 | 0.11
COc1cc(C=NNc2ncnc3c2cnn3Cc2ccccc2)ccc1O | 4.87 | 3.29 | 33.7 | -3.54 | -1.6 | -3.1 | – | -3.04 | -4.41 | -1.61
COc1cccc(COc2cc(-n3cnc4ccccc43)sc2C(N)=O)c1 | 2.15 | -1.32 | -0.98 | -3.85 | -1.64 | -3.2 | 0.19 | -0.6 | -1.17 | -2.19
CCn1c(-c2nonc2N)nc2c(C#CC(C)(C)O)ncc(OCC3CCNCC3)c21 | 2.15 | 2.07 | 5.41 | -3.92 | -4.46 | 2.75 | 1.72 | 2.1 | 2.17 | -2.28
NC(=O)c1sc(-n2cnc3cc(C(F)(F)F)ccc32)cc1OCc1ccccc1Br | 7.58 | 2.82 | 0.29 | -2.64 | 0.95 | 0.33 | 1.77 | 1.13 | -0.33 | -0.64
COc1cc2c(cc1Nc1nc(Nc3ccsc3C(N)=O)c3cc[nH]c3n1)N(C(=O)CN(C)C)CCC2 | 6.09 | 14 | 16.6 | 99.3 | 101 | 102 | 99.9 | 95.7 | 97.3 | -1.24
CCn1c(-c2nonc2N)nc2c(C#CC(C)(C)O)ncc(OC[C@@H]3CCCN3)c21 | 1.07 | -1.1 | 1 | -4.88 | 0.19 | 0.85 | -1.35 | -1.3 | -0.44 | -1.58
Nc1nonc1-c1nc2cnccc2n1C1CCCCC1 | 4.39 | -1 | 0.66 | -3.43 | -0.98 | -0.54 | -0.22 | -2.35 | -3.62 | -0.34
Fc1ccc(-c2ncn(C3CCNCC3)c2-c2ccnc(Oc3ccccc3)n2)cc1 | -3.36 | 2.11 | 1.98 | – | -4.15 | 2.42 | 3.05 | 0.57 | 0.22 | -3.91
